Tgondii IFNg – blocks Toxoplasma gondii growth in the presence of IFN-gamma | Toxoplasma gondii growth in IFN-gamma-treated host cells; stronger effect = lower value | actives 3.8% (n = 69,000) | activity change, negative = inhibition, % (concentration not given with the values) | AID 1259416; in the data active = activity change below about -70%, passing the limit was not always enough;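 note: host cells are HeLa cells infected with Toxoplasma gondii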
The depositor's hits bear a star; i = inactive; ! = not confirmed by another sample. Many of the other results were omitted from the sample, so hits are more common in it than they were.

SMILES	Tgondii IFNg
N#C/C(=C\c1ccc(O)c(O)c1)C(=O)NC1CCC(CC2CCC(NC(=O)/C(C#N)=C/c3ccc(O)c(O)c3)CC2)CC1 (stereo unspecified)	-79.9*
COc1ccc(-c2nc(CN3CCN(Cc4cc(=O)oc5cc(C)ccc45)CC3)c(C)o2)cc1	-8.9
C[C@@H]1CN([C@H](C)CO)C(=O)c2ccccc2-c2ccccc2CO[C@@H]1CN(C)C(=O)Nc1ccc(-c2ccccc2)cc1	-74.3*
Cn1ccnc1CN1CCC2(COCCN(Cc3ccoc3)C2)C1 (stereo unspecified)	10.7
Cc1cc(C)n(Cc2nc(-c3ccc(NC(=O)c4ccc(C)c(F)c4)cc3)oc2C)n1	16.8
Cc1ccccc1CNc1nc(-c2nnc(-c3ccccc3)o2)nc2ccccc12	-89.8*
CCCCOc1ccc(C(=O)CCN(CC)CC)cc1	68.9
Cc1nc(Cc2ccccc2)sc1C(=O)Nc1ccc2c(c1)NC(=O)C(C)O2 (stereo unspecified)	-12.2
CCc1ccc(S(=O)(=O)N2CCC3(CCCN(Cc4c(C)noc4C)C3)C2)cc1 (stereo unspecified)	-71.8*
COc1ccc(CNC(=O)c2nnn(Cc3nc(-c4ccc(C)cc4)oc3C)c2C)cc1OC	-86.8*
COc1cccc2c1OCC(C(=O)NCCSc1nnnn1C)C2 (stereo unspecified)	2.2
Cc1cccc(COc2cccnc2N)c1	41.7
Cn1c(CN2CCCCC2)nc2cc(NC(=O)COc3ccc4c(c3)OCO4)ccc21	-12.0
CCC(C)Nc1nc(-c2nnc(-c3cccc(C)c3)o2)nc2ccccc12 (stereo unspecified)	-59.9
Cc1ccc(NC(=O)C(=O)NCCc2sc(-c3ccccc3)nc2C)cc1	-3.3
CCO[C@@H]1C[C@H]2CN(S(=O)(=O)c3cccs3)CCN2C1	1.9
COc1ccc(-c2nc3c(s2)CN(S(=O)(=O)c2cc(C)cc(C)c2)CC3)cc1OC	-124.8*
c1ccc(-c2ccc(-c3[nH]ncc3CN3CCN4CCCC4C3)cc2)cc1 (stereo unspecified)	32.4
COc1ccc(C(=O)Nc2ccc(-c3nc(-c4ccc(C)cc4C)co3)cc2)cc1	18.0
COc1ccc(-c2ccccc2[C@H]2[C@@H](CO)N(C(=O)NC3CCCCC3)[C@H]2C#N)cc1	-72.4*
Cc1nnsc1-c1noc(CS(=O)(=O)c2ccc(Cl)cc2)n1	40.2
Cc1noc(C)c1C1CCCN1C(=O)Cn1nc(C(F)(F)F)cc1C (stereo unspecified)	4.7
O=C(NCCc1csc(-c2ccccc2)n1)[C@H]1CSCN1C(=O)COc1ccccc1	17.3
Cc1cc(C)c(NC(=O)Cn2ncc3c(N4CCN(c5ccccc5)CC4)ncnc32)c(C)c1	52.7
Cc1cccc2nc(Cn3c4ccccc4c4nc5n(c(=O)c43)CCS5)cc(=O)n12	23.9
SMILES	Tgondii IFNg
CCn1c(=O)c(-c2nc(-c3ccc(OCC(C)C)cc3)no2)c(O)c2ccc(F)cc21	15.0
Cc1ccc(Nc2nc(C(=O)Nc3cc(C)cc(C)c3)nc3ccccc23)cc1	-7.0
Cc1oc(C2CCN(S(=O)(=O)c3ccc(F)cc3)CC2)nc1C(=O)N1CCCC1	-29.4
COc1cccc(N(Cc2nc(-c3cccc(C)c3)oc2C)S(=O)(=O)c2ccccc2)c1	-46.5
CCCNC(=O)c1cc(-c2cnc(-c3ccnn3C)nc2)cn1CC1CC1	-15.2
Cc1oc(-c2ccc(NC(=O)c3cc(F)ccc3Cl)cc2)nc1Cn1cccn1	-91.7*
C=CCn1c(=O)c(C(=O)Nc2ccc(F)cc2C)c(O)c2ccccc21	192.7
CCCc1cc(C(=O)N2CCCC(c3[nH]ncc3-c3ccccc3)C2)ccn1 (stereo unspecified)	-3.1
COc1ccc(CNC(=O)c2c(O)c3cccnc3n(-c3cccc(F)c3)c2=O)cc1	183.0
Fc1ccc(C(c2ccccc2)(c2ccccc2F)n2ccnc2)cc1 (stereo unspecified)	-70.9*
CSc1ncc(C(=O)Nc2cccc(C(=O)N3CCCCC3)c2)cn1	12.6
CC(C)Oc1ccc(NC(=O)c2cc(-c3cnc(-c4cccnc4)nc3)cn2C)cc1	-17.5
CC(C)CNC(=O)C1=NOC2(CCN(C(=O)c3ccccn3)C2)C1 (stereo unspecified)	-0.2
O=C(Nc1nc(C23CC4CC(CC(C4)C2)C3)cs1)c1ccccc1	-107.0*
CN1C(=O)c2cc(NC(=O)NCc3ccccc3)ccc2OC[C@H]2O[C@H](CC(=O)NCC3CCCCC3)CC[C@H]21	-46.7
O=C1OCCN1/N=C/c1ccc([N+](=O)[O-])o1	-19.1
COc1cccc(-c2nc(Cn3nnc(C(=O)Nc4ccc(Cl)c(Cl)c4)c3C)c(C)o2)c1OC	54.8
O=C1NCCO[C@@H]2CN(C(=O)c3cccs3)CC[C@H]12	2.7
NCC1Cc2cc(-c3ccc(C(=O)N4CCCC4)o3)cc(Cl)c2O1 (stereo unspecified)	-8.4
Cc1nn(CCO)cc1CN1CCN(S(=O)(=O)c2ccccc2)CC1	-6.6
O=C(N1CCOCC1)N1CCC2(C1)c1ccccc1S(=O)(=O)N2Cc1ccccc1 (stereo unspecified)	2.9
CCn1nnnc1SCC(=O)N1c2ccccc2Sc2ccccc21	-10.7
COc1ccc(-c2nc3c(s2)CN(C(=O)Nc2cc(C)ccc2OC)CC3)cc1	-41.3
CCC(Sc1ncc(-c2ccccc2)nn1)C(=O)Nc1sc2c(c1C#N)CCCC2 (stereo unspecified)	150.0
Cc1ccc(Nc2nc(C(=O)Nc3ccc(F)cc3F)nc3ccccc23)cc1	58.1
SMILES	Tgondii IFNg
C=CCn1c(=O)c(C(=O)Nc2cccc(Cl)c2C)c(O)c2ccccc21	102.7
Cc1c(C)n(C2CCCC2)c2ncnc(OC3CCN(C(=O)Cc4ccsc4)CC3)c12	-80.4*
Cc1ccc(-c2nc(Cn3nnc(C(=O)NCCCc4ccccc4)c3C)c(C)o2)cc1	-52.9
CC(C)n1nc2c(cc1=O)CN(C(=O)c1ccc3c(c1)OCO3)CC2	-80.3*
Cc1ccc(NC(=O)CC(=O)NCCN2CCCC2)cc1Cl	-0.4
CCCc1ccc(C2CC(=O)Nc3cc4c(cc32)OCO4)o1 (stereo unspecified)	-87.9*
Cc1cccc(CN2CCCC3(CCN(S(=O)(=O)c4ccc(F)cc4)C3)C2)n1 (stereo unspecified)	-9.5
O=C(Cc1ccc(F)cc1)N1CCC2(CC1)Nc1ccc(Cl)cc1-n1cccc12	-59.4
Cc1cc(F)ccc1S(=O)(=O)NCCc1sc(-c2ccc(Cl)cc2)nc1C	361.8
CN1C(=O)c2cc(NC(=O)NCc3ccccc3)ccc2OC[C@H]2O[C@H](CC(=O)NCC3CCCCC3)CC[C@@H]21	-20.3
O=C(OCc1ccc(C(F)(F)F)cc1)c1cc(Cl)cc(Cl)c1	-22.3
CCn1c(=O)c(-c2ccn[nH]2)cc2c(C)nc(N)nc21	-74.4*
CCC(=O)N1CCc2c([nH]c3ccccc23)C12C(=O)Nc1ccc(Br)cc12 (stereo unspecified)	-48.5
Cc1ccc2oc(=O)n(CC(=O)NC(Cc3cc(=O)[nH]c(C(C)C)n3)c3ccccc3)c2c1 (stereo unspecified)	4.4
Cc1cc(C)n(C2=NCCN2S(=O)(=O)c2cc(C(F)(F)F)cc(C(F)(F)F)c2)n1	-89.8*
COCCC1COC2(CCN(c3ccc(F)cc3)CC2)C1 (stereo unspecified)	-15.3
Cc1oc(-c2cccc(Cl)c2)nc1CN1CCN(C(=O)NC2CCCC2)CC1	1.5
Cc1cccc(OCC(=O)N2CCC3(CC2)Nc2ccc(C)c(C)c2-n2cccc23)c1	29.3
CN(C)CCn1c2c(ccc1=O)CCN(C(=O)c1cscn1)CC2	0.2
COc1ccc(-c2nc(Nc3cc(C)cc(C)c3)c3ccccc3n2)cc1	-35.7
COc1ccc(-c2nc(Cc3noc(-c4ccccn4)n3)c(C)o2)cc1	45.6
c1ccc2c(c1)CC(Nc1nc(C3CCCC3)nc3c1CNC3)CO2 (stereo unspecified)	2.2
COc1ccc(-c2cc(-c3ccccc3)c3c(N)c(S(C)(=O)=O)sc3n2)cc1	28.3
CCc1ccccc1S(=O)(=O)N1CCc2nc(-c3cccc(OC)c3)sc2C1	-91.1*
CCC(C(=O)N1CCN(c2ccccn2)CC1)n1c2ccccc2c2cnn(C)c(=O)c21 (stereo unspecified)	-73.2*
COc1ccccc1NC(=O)C(=O)NCCc1sc(-c2cccc(C)c2)nc1C	56.4
Cn1nc(-c2ccccc2)cc1C(=O)N1CCCC(c2cc(=O)[nH]cn2)C1 (stereo unspecified)	-8.7
